# Measured values as given in PubChem BioAssay (EPA / NIEHS).
# Records with an inconclusive call do not appear. The source made the active and inactive calls. Rule for the calls: active = hit-call score of the fitted dose curve at least 0.9, where 1 is the maximum; inconclusive = response in the unintended direction; inactive = score below 0.9.
# How the values were obtained:
# [1] = molecular target: human Peroxisome Proliferator-activated Receptor alpha (PPARa), PPARA (gene 5465) (UniProt Q07869); experiment: ATG_PPARa_TRANS: Attagene TRANS-FACTORIAL HepG2 Assay for human Peroxisome Proliferator-activated Receptor alpha (PPARa) (AID 2283001);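 for AC50: potency for gain of reporter signal over DMSO so agonist or activator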
# Outline: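 HepG2 cells transiently transfected with multiplexed GAL4-UAS reporters driven by exogenous chimeric NR-Gal4 proteins; reporter mRNA measured after 24 h dosing. Read-out by RT-PCR, 6-FAM labelling, HpaI digestion and capillary electrophoresis; gain of signal versus DMSO.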
# [2] = molecular target: human Peroxisome Proliferator-activated Receptor delta (PPARd), PPARD (gene 5467) (UniProt Q03181); experiment: ATG_PPARd_TRANS: Attagene TRANS-FACTORIAL HepG2 Assay for human Peroxisome Proliferator-activated Receptor delta (PPARd) (AID 2283002)
# Outline: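 Fluorescence from capillary electrophoresis of labelled RT-PCR reporter fragments gives the signal; DMSO sets baseline. Cells: HepG2 transiently carrying GAL4-UAS reporter units plus chimeric nuclear receptor-Gal4 proteins, exposed to chemicals for 24 h.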
# [3] = molecular target: Peroxisome proliferator-activated receptor gamma (Homo sapiens) (UniProt P37231); experiment: ATG_PPARg_TRANS: Attagene TRANS-FACTORIAL HepG2 Assay for human Peroxisome Proliferator-activated Receptor-gamma (PPARg) (AID 2283007)
# Outline: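 Gain-of-signal endpoint relative to DMSO, derived from reporter mRNA levels quantified by RT-PCR and capillary electrophoresis. Cells were HepG2 transiently expressing a chimeric NR-Gal4 construct with GAL4-UAS reporters, exposed to chemicals for 24 h.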
# [4] = molecular target: human RAR-related Orphan Receptor beta (RORb), RORB (gene 6096) (UniProt Q92753); experiment: ATG_RORb_TRANS: Attagene TRANS-FACTORIAL HepG2 Assay for human RAR-related Orphan Receptor beta (RORb) (AID 2283010)
# Outline: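 HepG2 cells transiently transfected with GAL4-UAS reporter units expressing chimeric NR-Gal4 protein; reporter mRNA measured 24 h after dosing by RT-PCR, 6-FAM labelling and capillary electrophoresis. Gain-of-signal fitted relative to DMSO baseline.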
# [5] = molecular target: human Retinoid X Receptor beta (RXRb), RXRB (gene 6257) (UniProt P28702); experiment: ATG_RXRb_TRANS: Attagene TRANS-FACTORIAL HepG2 Assay for human Retinoid X Receptor beta (RXRb) (AID 2283013)
# Outline: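 HepG2 cells were transiently transfected with multiplexed GAL4-UAS reporters and a chimeric RXRb-Gal4 construct, then exposed for 24 h. Reporter mRNA was quantified by RT-PCR, FAM labeling, HpaI digestion and capillary electrophoresis; gain of signal was scored against DMSO.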
# [6] = molecular target: human Thyroid Receptor alpha (THRa1), THRA (gene 7067) (UniProt P10827); experiment: ATG_THRa1_TRANS: Attagene TRANS-FACTORIAL HepG2 Assay for human Thyroid Receptor alpha (THRa1) (AID 2283014)
# Outline: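 Reporter transcript induction, read by capillary electrophoresis of 6-FAM-labelled RT-PCR products, reflects activity of a transfected THRa1-Gal4 fusion in HepG2 liver cells. Cells were dosed for 24 h; activity was fitted in the positive direction against DMSO.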
# [7] = molecular target: Nuclear receptor subfamily 1 group I member 2 (Homo sapiens) (UniProt O75469); experiment: ATG_PXR_TRANS: Attagene TRANS-FACTORIAL HepG2 Assay for human Pregnane X Receptor (PXR) (AID 2283008)
# Outline: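 HepG2 cells transiently transfected with GAL4-UAS reporter units and PXR-Gal4 chimera, exposed 24 h. Reporter mRNA quantified by RT-PCR, fluorescent labelling, HpaI digestion and capillary electrophoresis; gain of signal vs DMSO.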
# [8] = molecular target: human RAR-related Orphan Receptor gamma (RORg), RORC (gene 6097) (UniProt P51449); experiment: ATG_RORg_TRANS: Attagene TRANS-FACTORIAL HepG2 Assay for human RAR-related Orphan Receptor gamma (RORg) (AID 2283011);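 for AC50: potency for induction of reporter transcripts above DMSO so activators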
# Outline: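 First, HepG2 liver cells were transfected with GAL4-UAS-driven reporter constructs and the RORg-Gal4 fusion. Next, they were treated with chemical for 24 h. Finally, reporter mRNA was quantified by RT-PCR and capillary electrophoresis, with upward activity fitted against DMSO.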
# [9] = molecular target: Retinoic acid receptor RXR-alpha (Homo sapiens) (UniProt P19793); experiment: ATG_RXRa_TRANS: Attagene TRANS-FACTORIAL HepG2 Assay for human Retinoid X Receptor alpha (RXRa) (AID 2283012)
# Outline: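 HepG2 cells transiently transfected with GAL4-UAS reporter units and chimeric RXRa-Gal4 protein, treated 24 h. Reporter mRNA measured by RT-PCR, fluorescent labelling, HpaI digestion and capillary electrophoresis. Induction fitted against DMSO.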
# [10] = molecular target: Retinoic acid receptor alpha (Homo sapiens) (UniProt P10276); experiment: ATG_RARa_TRANS: Attagene TRANS-FACTORIAL HepG2 Assay for human Retinoic Acid Receptor alpha (RARa) (AID 2283005)
# Outline: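 HepG2 transiently transfected with multiplex GAL4-UAS reporter units including a human RARa–GAL4 chimera; 24 h compound exposure. Reporter mRNA quantified by RT-PCR, 6-FAM labeling and capillary electrophoresis; gain of signal versus DMSO.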
# [11] = molecular target: human Retinoic Acid Receptor gamma (RARg), RARG (gene 5916) (UniProt P13631); experiment: ATG_RARg_TRANS: Attagene TRANS-FACTORIAL HepG2 Assay for human Retinoic Acid Receptor gamma (RARg) (AID 2283009)
# Outline: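 HepG2 transiently transfected with GAL4-UAS reporter units and chimeric NR-Gal4 constructs; 24 h compound exposure. Reporter mRNA quantified by RT-PCR, FAM labeling, HpaI digestion and capillary electrophoresis; gain-of-signal versus DMSO.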
# human Thyroid Receptor alpha (THRa1), THRA (gene 7067), sequence (P10827 whole entry, looked up, the tested form may be a part): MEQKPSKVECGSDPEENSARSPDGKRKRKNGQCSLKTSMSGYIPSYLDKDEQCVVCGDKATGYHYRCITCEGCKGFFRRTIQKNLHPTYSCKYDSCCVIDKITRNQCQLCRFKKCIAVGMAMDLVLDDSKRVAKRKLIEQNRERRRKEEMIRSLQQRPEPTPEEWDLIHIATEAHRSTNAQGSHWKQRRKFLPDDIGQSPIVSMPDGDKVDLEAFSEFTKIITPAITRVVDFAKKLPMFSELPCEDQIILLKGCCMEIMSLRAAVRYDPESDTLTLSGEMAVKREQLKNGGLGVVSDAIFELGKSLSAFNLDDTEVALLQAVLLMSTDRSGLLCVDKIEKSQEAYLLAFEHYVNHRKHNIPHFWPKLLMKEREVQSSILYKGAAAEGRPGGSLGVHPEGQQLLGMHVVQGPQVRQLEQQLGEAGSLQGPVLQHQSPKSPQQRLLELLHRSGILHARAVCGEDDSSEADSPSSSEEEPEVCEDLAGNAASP
# Peroxisome proliferator-activated receptor gamma (Homo sapiens), sequence (P37231 whole entry, looked up, the tested form may be a part): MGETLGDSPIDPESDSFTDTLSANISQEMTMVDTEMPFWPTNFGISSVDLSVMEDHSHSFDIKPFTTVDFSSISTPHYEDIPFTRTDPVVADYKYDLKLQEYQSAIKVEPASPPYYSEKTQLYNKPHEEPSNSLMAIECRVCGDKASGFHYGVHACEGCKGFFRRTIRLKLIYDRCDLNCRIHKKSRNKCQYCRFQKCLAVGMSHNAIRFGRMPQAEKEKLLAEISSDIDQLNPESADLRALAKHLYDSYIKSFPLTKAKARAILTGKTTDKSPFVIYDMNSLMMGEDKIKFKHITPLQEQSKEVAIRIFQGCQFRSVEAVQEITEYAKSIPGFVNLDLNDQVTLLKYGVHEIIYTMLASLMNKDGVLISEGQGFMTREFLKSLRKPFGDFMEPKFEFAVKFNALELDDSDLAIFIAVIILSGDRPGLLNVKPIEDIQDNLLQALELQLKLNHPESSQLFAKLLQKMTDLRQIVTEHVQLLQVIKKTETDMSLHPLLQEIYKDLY
# Retinoic acid receptor RXR-alpha (Homo sapiens), sequence (P19793 whole entry, looked up, the tested form may be a part): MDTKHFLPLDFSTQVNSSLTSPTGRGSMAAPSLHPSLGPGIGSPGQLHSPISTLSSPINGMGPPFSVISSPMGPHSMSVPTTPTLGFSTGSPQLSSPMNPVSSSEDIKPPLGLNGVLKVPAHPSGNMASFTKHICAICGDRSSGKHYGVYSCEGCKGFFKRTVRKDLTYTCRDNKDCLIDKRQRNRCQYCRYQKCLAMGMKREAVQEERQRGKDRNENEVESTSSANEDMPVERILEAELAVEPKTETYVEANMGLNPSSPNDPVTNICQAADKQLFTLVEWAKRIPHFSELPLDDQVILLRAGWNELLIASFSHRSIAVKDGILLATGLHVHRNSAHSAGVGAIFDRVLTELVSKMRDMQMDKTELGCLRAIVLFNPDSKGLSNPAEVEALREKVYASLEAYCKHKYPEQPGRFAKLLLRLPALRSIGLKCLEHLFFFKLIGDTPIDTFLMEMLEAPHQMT
# Nuclear receptor subfamily 1 group I member 2 (Homo sapiens), sequence (O75469 whole entry, looked up, the tested form may be a part): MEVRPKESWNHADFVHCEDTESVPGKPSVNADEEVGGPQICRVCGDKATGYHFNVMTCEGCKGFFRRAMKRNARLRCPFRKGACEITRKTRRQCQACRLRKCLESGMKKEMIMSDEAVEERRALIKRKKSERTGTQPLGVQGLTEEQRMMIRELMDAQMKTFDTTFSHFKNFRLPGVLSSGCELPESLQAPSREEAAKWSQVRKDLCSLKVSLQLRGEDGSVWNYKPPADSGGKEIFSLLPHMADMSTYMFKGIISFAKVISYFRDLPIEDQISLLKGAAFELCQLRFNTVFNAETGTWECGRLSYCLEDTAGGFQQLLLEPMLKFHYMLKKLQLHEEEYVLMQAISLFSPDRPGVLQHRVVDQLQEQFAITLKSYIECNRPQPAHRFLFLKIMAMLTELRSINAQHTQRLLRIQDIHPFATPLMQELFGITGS
# human Peroxisome Proliferator-activated Receptor delta (PPARd), PPARD (gene 5467), sequence (Q03181 whole entry, looked up, the tested form may be a part): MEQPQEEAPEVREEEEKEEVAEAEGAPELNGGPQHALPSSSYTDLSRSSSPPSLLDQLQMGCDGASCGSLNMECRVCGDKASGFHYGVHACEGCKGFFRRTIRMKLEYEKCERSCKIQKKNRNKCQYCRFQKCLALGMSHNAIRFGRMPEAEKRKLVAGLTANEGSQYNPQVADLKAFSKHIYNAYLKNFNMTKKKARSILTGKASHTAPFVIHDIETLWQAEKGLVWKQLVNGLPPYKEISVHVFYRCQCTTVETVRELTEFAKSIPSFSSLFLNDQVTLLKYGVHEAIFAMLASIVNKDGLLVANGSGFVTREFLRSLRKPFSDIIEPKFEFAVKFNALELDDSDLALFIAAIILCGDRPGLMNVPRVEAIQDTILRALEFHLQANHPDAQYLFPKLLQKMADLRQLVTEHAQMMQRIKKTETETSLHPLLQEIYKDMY
# human Retinoid X Receptor beta (RXRb), RXRB (gene 6257), sequence (P28702 whole entry, looked up, the tested form may be a part): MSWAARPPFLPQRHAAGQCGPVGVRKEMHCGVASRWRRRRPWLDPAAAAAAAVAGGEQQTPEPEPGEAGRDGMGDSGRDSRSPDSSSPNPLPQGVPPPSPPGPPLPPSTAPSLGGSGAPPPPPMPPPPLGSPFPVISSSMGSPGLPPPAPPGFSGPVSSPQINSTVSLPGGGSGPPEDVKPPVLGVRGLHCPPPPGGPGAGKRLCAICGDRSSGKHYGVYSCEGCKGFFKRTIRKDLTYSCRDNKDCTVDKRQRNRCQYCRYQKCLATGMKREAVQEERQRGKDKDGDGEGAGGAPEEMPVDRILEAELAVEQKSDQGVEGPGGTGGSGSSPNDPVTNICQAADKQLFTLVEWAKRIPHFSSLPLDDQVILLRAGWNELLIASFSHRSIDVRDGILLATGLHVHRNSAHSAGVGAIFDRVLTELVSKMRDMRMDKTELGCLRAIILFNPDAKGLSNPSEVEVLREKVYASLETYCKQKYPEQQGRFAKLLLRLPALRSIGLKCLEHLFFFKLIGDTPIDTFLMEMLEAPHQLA
# Retinoic acid receptor alpha (Homo sapiens), sequence (P10276 whole entry, looked up, the tested form may be a part): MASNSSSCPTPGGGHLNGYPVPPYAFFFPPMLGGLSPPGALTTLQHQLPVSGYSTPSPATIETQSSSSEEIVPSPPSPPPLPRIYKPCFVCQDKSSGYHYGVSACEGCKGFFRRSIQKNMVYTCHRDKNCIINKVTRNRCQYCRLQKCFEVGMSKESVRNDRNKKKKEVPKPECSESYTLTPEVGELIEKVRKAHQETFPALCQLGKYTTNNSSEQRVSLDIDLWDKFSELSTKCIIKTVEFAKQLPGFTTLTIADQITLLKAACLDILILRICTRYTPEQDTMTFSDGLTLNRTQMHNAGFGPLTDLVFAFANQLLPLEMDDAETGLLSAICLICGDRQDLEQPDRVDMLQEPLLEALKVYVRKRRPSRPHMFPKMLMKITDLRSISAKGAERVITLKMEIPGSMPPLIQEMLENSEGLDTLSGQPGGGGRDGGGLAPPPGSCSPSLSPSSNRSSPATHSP
# human RAR-related Orphan Receptor beta (RORb), RORB (gene 6096), sequence (Q92753 whole entry, looked up, the tested form may be a part): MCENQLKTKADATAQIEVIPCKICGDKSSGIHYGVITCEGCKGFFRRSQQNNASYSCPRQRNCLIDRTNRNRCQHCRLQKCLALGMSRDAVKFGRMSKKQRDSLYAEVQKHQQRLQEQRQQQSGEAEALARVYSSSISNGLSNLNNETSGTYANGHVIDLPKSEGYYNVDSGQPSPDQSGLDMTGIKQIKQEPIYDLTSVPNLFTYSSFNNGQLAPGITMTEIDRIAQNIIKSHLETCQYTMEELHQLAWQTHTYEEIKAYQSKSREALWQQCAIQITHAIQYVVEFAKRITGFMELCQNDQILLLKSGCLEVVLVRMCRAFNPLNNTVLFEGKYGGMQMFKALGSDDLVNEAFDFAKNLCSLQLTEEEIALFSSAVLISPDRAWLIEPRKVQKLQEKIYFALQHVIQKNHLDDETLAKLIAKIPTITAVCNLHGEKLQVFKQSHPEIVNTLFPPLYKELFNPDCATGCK
# human RAR-related Orphan Receptor gamma (RORg), RORC (gene 6097), sequence (P51449 whole entry, looked up, the tested form may be a part): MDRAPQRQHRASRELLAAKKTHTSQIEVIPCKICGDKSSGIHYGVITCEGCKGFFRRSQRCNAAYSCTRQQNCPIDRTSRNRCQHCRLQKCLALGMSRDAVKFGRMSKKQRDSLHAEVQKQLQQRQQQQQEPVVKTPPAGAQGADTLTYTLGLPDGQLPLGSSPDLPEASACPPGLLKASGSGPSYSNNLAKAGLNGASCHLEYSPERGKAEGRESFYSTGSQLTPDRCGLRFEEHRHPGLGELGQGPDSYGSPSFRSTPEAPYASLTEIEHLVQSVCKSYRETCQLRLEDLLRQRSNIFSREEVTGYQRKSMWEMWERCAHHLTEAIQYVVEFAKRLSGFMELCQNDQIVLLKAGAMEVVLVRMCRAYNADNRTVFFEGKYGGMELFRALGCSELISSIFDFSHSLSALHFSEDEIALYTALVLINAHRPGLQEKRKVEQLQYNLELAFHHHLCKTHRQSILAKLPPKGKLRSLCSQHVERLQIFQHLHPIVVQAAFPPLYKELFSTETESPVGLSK
# human Peroxisome Proliferator-activated Receptor alpha (PPARa), PPARA (gene 5465), sequence (Q07869 whole entry, looked up, the tested form may be a part): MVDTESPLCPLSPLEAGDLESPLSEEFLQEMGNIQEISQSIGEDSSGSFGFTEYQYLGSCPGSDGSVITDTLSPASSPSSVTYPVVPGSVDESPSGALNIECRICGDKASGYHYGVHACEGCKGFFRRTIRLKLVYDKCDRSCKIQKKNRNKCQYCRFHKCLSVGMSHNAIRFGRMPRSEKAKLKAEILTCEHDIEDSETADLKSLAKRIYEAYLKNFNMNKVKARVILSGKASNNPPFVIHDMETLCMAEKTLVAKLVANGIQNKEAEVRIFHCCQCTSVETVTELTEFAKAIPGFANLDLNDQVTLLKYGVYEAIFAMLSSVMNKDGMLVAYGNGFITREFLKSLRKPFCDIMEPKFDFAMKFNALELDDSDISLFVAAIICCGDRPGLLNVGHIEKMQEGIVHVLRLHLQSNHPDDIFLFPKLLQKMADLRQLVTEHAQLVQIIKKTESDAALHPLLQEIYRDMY
structure (smiles),measurement,setting,value
COc1cc([C@@H]2c3cc4c(cc3[C@@H](O[C@@H]3O[C@@H]5CO[C@@H](C)O[C@H]5[C@H](O)[C@H]3O)[C@H]3COC(=O)[C@H]23)OCO4)cc(OC)c1O,outcome,[1],inactive
same,outcome,[2],inactive
same,outcome,[3],inactive
same,outcome,[4],inactive
same,outcome,[5],inactive
same,outcome,[6],inactive
CN(C)c1cccc(O)c1,outcome,[1],inactive
same,outcome,[2],inactive
same,outcome,[3],inactive
same,outcome,[4],inactive
same,outcome,[5],inactive
Cc1cccc(Nc2ccccc2)c1,outcome,[1],inactive
same,outcome,[2],inactive
same,AC50,[3],85.4 µM (active)
same,outcome,[7],inactive
same,outcome,[6],inactive
CC(Oc1cc(Cl)ccc1Cl)C(=O)O (stereo not drawn),outcome,[1],inactive
same,outcome,[2],inactive
same,outcome,[3],inactive
same,outcome,[8],inactive
CCCCCCC(=O)c1ccccc1,outcome,[1],inactive
same,outcome,[2],inactive
same,AC50,[3],42.8 µM (active)
same,outcome,[9],inactive
CCCCCCCCCCCCS(=O)(=O)Cl,outcome,[1],inactive
same,outcome,[2],inactive
same,outcome,[10],inactive
same,AC50,[3],25 µM (active)
same,outcome,[11],inactive
same,outcome,[4],inactive
same,outcome,[5],inactive
CCO/C=C1\N=C(c2ccccc2)OC1=O,outcome,[1],inactive
same,outcome,[2],inactive
same,outcome,[3],inactive
same,outcome,[7],inactive
same,outcome,[8],inactive
CCCCCCCC(=O)OCC(O)CO (stereo not drawn),outcome,[1],inactive
same,outcome,[2],inactive
same,outcome,[10],inactive
same,outcome,[3],inactive
same,outcome,[7],inactive
same,outcome,[11],inactive
same,outcome,[9],inactive
same,outcome,[6],inactive
CC(C)CCCCCCCCCCCCCCC(=O)O,outcome,[1],inactive
same,outcome,[2],inactive
same,outcome,[10],inactive
same,AC50,[3],30.2 µM (active)
same,outcome,[7],inactive
same,outcome,[4],inactive
same,outcome,[8],inactive
same,AC50,[5],11.4 µM (active)
same,outcome,[6],inactive
C/C=C(\C)C(=O)OCCc1ccccc1,outcome,[1],inactive
same,outcome,[2],inactive
same,outcome,[10],inactive
same,outcome,[3],inactive
same,AC50,[7],25.1 µM (active)
same,outcome,[8],inactive
same,outcome,[5],inactive
same,outcome,[6],inactive
CCCC(=O)OC(C)(C)Cc1ccccc1,outcome,[1],inactive
same,outcome,[2],inactive
same,outcome,[3],inactive
same,outcome,[7],inactive
same,outcome,[8],inactive
same,AC50,[5],63.9 µM (active)
NCC1CCCC(CN)C1 (stereo not drawn),outcome,[1],inactive
same,outcome,[2],inactive
same,outcome,[3],inactive
same,outcome,[7],inactive
same,outcome,[6],inactive
CCCCCCCCCCCCN1CCCCCC1=O,outcome,[1],inactive
same,outcome,[2],inactive
same,outcome,[3],inactive
same,AC50,[7],1.93 µM (active)
same,outcome,[11],inactive
same,outcome,[9],inactive
same,outcome,[5],inactive
same,outcome,[6],inactive
CCOC(=O)COC(=O)c1cc(Oc2ccc(C(F)(F)F)cc2Cl)ccc1[N+](=O)[O-],AC50,[1],14.5 µM (active)
same,outcome,[2],inactive
same,AC50,[3],11.1 µM (active)
same,outcome,[11],inactive
same,outcome,[9],inactive
same,outcome,[6],inactive
COC(=O)C=C(C)CCC=C(C)C,outcome,[1],inactive
same,outcome,[2],inactive
same,AC50,[3],44.5 µM (active)
same,AC50,[7],4.9 µM (active)
same,outcome,[9],inactive
same,outcome,[6],inactive
Clc1ccc(C(c2ccccc2Cl)C(Cl)Cl)cc1 (stereo not drawn),outcome,[1],inactive
same,outcome,[2],inactive
same,outcome,[3],inactive
same,AC50,[7],1.92 µM (active)
same,AC50,[5],9.66 µM (active)
same,outcome,[6],inactive
Cc1ncc[nH]1,outcome,[1],inactive
same,outcome,[2],inactive
same,outcome,[3],inactive
same,outcome,[7],inactive
same,outcome,[9],inactive
same,outcome,[6],inactive
CC(=O)CC(=O)Nc1ccccc1,outcome,[1],inactive
same,outcome,[2],inactive
same,outcome,[3],inactive
same,outcome,[7],inactive
same,outcome,[4],inactive
same,outcome,[6],inactive
CCCCC(CC)COC(=O)c1ccc(O)cc1 (stereo not drawn),outcome,[1],inactive
same,outcome,[2],inactive
same,outcome,[10],inactive
same,AC50,[7],20.7 µM (active)
same,outcome,[4],inactive
same,outcome,[8],inactive
same,outcome,[9],inactive
same,AC50,[5],33.4 µM (active)
same,outcome,[6],inactive
COC(=O)c1ccc([N+](=O)[O-])cc1,outcome,[1],inactive
same,outcome,[2],inactive
same,outcome,[3],inactive
same,outcome,[4],inactive
same,outcome,[5],inactive
same,outcome,[6],inactive
C=Cc1ccncc1,outcome,[1],inactive
same,AC50,[2],25.6 µM (active)
same,outcome,[10],inactive
same,AC50,[3],77.4 µM (active)
same,outcome,[4],inactive
same,AC50,[8],60.2 µM (active)
same,outcome,[9],inactive
same,outcome,[6],inactive
Nc1ccc(NCCO)c([N+](=O)[O-])c1,outcome,[1],inactive
same,outcome,[2],inactive
same,outcome,[3],inactive
same,outcome,[7],inactive
same,outcome,[11],inactive
same,outcome,[4],inactive
same,outcome,[9],inactive
same,outcome,[6],inactive
COCCOC(=O)c1ccccc1C(=O)OCCOC,outcome,[1],inactive
same,outcome,[2],inactive
same,outcome,[3],inactive
same,outcome,[7],inactive
same,outcome,[4],inactive
same,outcome,[8],inactive
CCCCCCCCSCCO,outcome,[1],inactive
same,outcome,[2],inactive
same,AC50,[3],33.8 µM (active)
same,outcome,[7],inactive
same,outcome,[9],inactive
same,outcome,[5],inactive
CC(C)=CCCC(C)CC(=O)O (stereo not drawn),outcome,[1],inactive
same,outcome,[2],inactive
same,outcome,[3],inactive
same,outcome,[7],inactive
same,outcome,[8],inactive
same,outcome,[9],inactive
CCOC(=O)[C@@H](C)Oc1ccc(Oc2nc3ccc(Cl)cc3o2)cc1,outcome,[1],inactive
same,outcome,[2],inactive
same,AC50,[3],39.2 µM (active)
same,outcome,[7],inactive
same,outcome,[5],inactive
same,outcome,[6],inactive
N#Cc1ccc(CC(=O)c2cccc(C(F)(F)F)c2)cc1,outcome,[1],inactive
same,outcome,[2],inactive
same,AC50,[3],31.4 µM (active)
same,AC50,[7],5.99 µM (active)
same,outcome,[11],inactive
same,AC50,[9],26.4 µM (active)
same,AC50,[5],5.99 µM (active)
same,AC50,[6],42 µM (active)
C[Si](C)(C)O[Si](C)(C)C,outcome,[1],inactive
same,outcome,[2],inactive
same,outcome,[10],inactive
same,outcome,[4],inactive
same,outcome,[9],inactive
same,outcome,[5],inactive
same,outcome,[6],inactive
O=C1OC(=O)c2c(Br)c(Br)c(Br)c(Br)c21,outcome,[1],inactive
same,outcome,[2],inactive
same,outcome,[3],inactive
same,outcome,[7],inactive
same,outcome,[11],inactive
CN(C)c1ccncc1,outcome,[1],inactive
same,outcome,[2],inactive
same,outcome,[10],inactive
same,outcome,[7],inactive
same,outcome,[9],inactive
Cc1cc(C)nc(NS(=O)(=O)c2ccc(N)cc2)n1,outcome,[1],inactive
same,outcome,[2],inactive
same,outcome,[3],inactive
same,outcome,[7],inactive
same,outcome,[4],inactive
same,outcome,[6],inactive
Cc1cc(=O)oc2cc(N(C)C)ccc12,outcome,[1],inactive
same,outcome,[2],inactive
same,outcome,[3],inactive
same,outcome,[7],inactive
same,outcome,[6],inactive
Cc1[nH]c(=O)c(C#N)cc1-c1ccncc1,outcome,[1],inactive
same,outcome,[2],inactive
same,outcome,[3],inactive
same,outcome,[7],inactive
same,outcome,[8],inactive
same,outcome,[9],inactive
same,outcome,[6],inactive
C=C(C)C(=O)OCCOC1CC2CC1C1C=CCC21 (stereo not drawn),outcome,[1],inactive
same,outcome,[2],inactive
same,outcome,[3],inactive
same,outcome,[7],inactive
same,outcome,[8],inactive
OCc1ccc(Cl)cc1Cl,outcome,[1],inactive
same,outcome,[2],inactive
same,outcome,[10],inactive
same,outcome,[7],inactive
same,outcome,[6],inactive
